The values that follow come from the antibiotic and cytotoxicity screens of Wong et al. (2023).

SMILES strings stand for the structures. Among all 39,000 compounds or so, about 1,500 (3.8%) were called active. Shown is part of a subset that was picked to be rich in actives.

The assay deals with HSkMC (human skeletal muscle cells). The assay is described as follows: cytotoxicity call (relative viability < 0.9). The settings on record: 10 µM.
In the case of `C[C@H](CO)N1C[C@H](C)[C@@H](CN(C)Cc2ccc(C(=O)O)cc2)Oc2c(NC(=O)c3ccc(-c4nccs4)cc3)cccc2C1=O`, the cytotoxicity call is “inactive”.
As for `COc1ccccc1C#Cc1ccc2c(c1)O[C@H](CN(C)Cc1cccnc1)[C@H](C)CN([C@@H](C)CO)S2(=O)=O`, the cytotoxicity call is “inactive”.
In the case of `COCC#Cc1ccc2c(c1)O[C@H](CN(C)S(=O)(=O)c1ccc(OC)cc1)[C@H](C)CN([C@@H](C)CO)S2(=O)=O` it was “inactive”; in that of `C[C@H](CO)N1C[C@H](C)[C@@H](CN(C)S(=O)(=O)c2ccc(F)cc2)Oc2ccc(NC(=O)C3CC3)cc2CC1=O`, “inactive”; in that of `C[C@@H]1CN([C@H](C)CO)C(=O)c2cccc(NC(=O)Nc3ccc(F)cc3)c2O[C@H]1CN(C)Cc1ccc(-c2ccccc2)cc1`, “inactive”.
Turning to `C[C@@H]1O[C@H](O)[C@@H](F)[C@H](O)[C@@H]1O`, the cytotoxicity call is “inactive”.
`C[C@H](CO)N1C[C@H](C)[C@@H](CN(C)C(=O)Nc2ccc3c(c2)OCO3)Oc2ccc(NS(C)(=O)=O)cc2CC1=O`: the cytotoxicity call was “inactive”.
To `C[C@@H]1CCCCO[C@H](CN(C)C(=O)Nc2ccccc2)[C@@H](C)CN([C@@H](C)CO)C(=O)c2cc(NC(=O)Cc3ccccc3)ccc2O1` belongs “inactive”; to `C[C@H](CO)N1C[C@H](C)[C@H](CN(C)Cc2cccc(C(F)(F)F)c2)Oc2ncc(-c3ccccc3)cc2C1=O`, “inactive”; to `C[C@@H]1CCCCO[C@H](CN(C)C(=O)C2CCCCC2)[C@@H](C)CN([C@H](C)CO)C(=O)c2cc(NS(=O)(=O)c3ccc(Cl)cc3)ccc2O1`, “inactive”.
In the case of `COc1ccc(C#Cc2cnc3c(c2)C(=O)N([C@@H](C)CO)C[C@@H](C)[C@H](CN(C)C(=O)CN(C)C)O3)cc1` it was “inactive”.
In the case of `CC(/C=C/C(=O)NO)=C\c1ccccc1OC[C@@H]1[C@H]2C[C@H]3c4[nH]c5ccccc5c4CCN3C[C@@H]2CC[C@@H]1O` it was “inactive”; in that of `C[C@@H]1CN([C@@H](C)CO)C(=O)c2cccc(NS(C)(=O)=O)c2O[C@H]1CN(C)C(=O)Nc1ccc(C(F)(F)F)cc1`, “inactive”; in that of `Cc1n[nH]c(N/N=C/c2ccccn2)nc1=O`, “active”.
In the case of `C[C@@H]1CN([C@@H](C)CO)C(=O)c2cc(C#Cc3ccccc3F)cnc2O[C@H]1CN(C)C(=O)C1CCOCC1`, the cytotoxicity call was “inactive”.
`O=C(CN1CCOCC1)NCC[C@@H]1CC[C@H](NC(=O)Cc2ccccn2)[C@@H](CO)O1`: the cytotoxicity call was “inactive”.
For the molecule `C[C@H]1CN([C@@H](C)CO)S(=O)(=O)c2ccc(C#CCC3CCCC3)cc2O[C@@H]1CN(C)C(=O)c1cnccn1`, the cytotoxicity call is “inactive”.
In the case of `COCCn1cc2c(n1)[C@H](CNC(=O)COC)OCC2` it was “inactive”; in that of `CCC(C)C1OC2(C=CC1C)CC1CC(CC=C(C)C(OC3CC(OC)C(OC4CC(OC)C(O)C(C)O4)C(C)O3)C(C)C=CC=C3COC4C(OC)C(C)=CC(C(=O)O1)C34O)O2` (stereo not drawn), “active”.
To `C[C@H]1O[C@@H](O[C@H]2[C@@H](O)C[C@H](O[C@H]3[C@@H](O)C[C@H](O[C@H]4CC[C@@]5(C)[C@H](CC[C@@H]6[C@@H]5C[C@@H](O)[C@@]5(C)[C@@H](C7=CC(=O)OC7)CC[C@]65O)C4)O[C@@H]3C)O[C@@H]2C)C[C@H](O)[C@@H]1O` belongs “active”; to `C[C@H]1CN([C@@H](C)CO)C(=O)Cc2cc(NC(=O)Nc3ccccc3)ccc2O[C@@H]1CN(C)C(=O)Nc1cccc2ccccc12`, “inactive”; to `C[C@@H]1CN([C@H](C)CO)C(=O)c2cccc(NC(=O)c3ccc(-c4nccs4)cc3)c2O[C@@H]1CN(C)Cc1ccc(Cl)c(Cl)c1`, “inactive”.
Turning to `C[C@H](CO)N1C[C@H](C)[C@H](CN(C)CC2CCCCC2)OCCCC[C@H](C)Oc2ccc(NC(=O)Nc3cccc4ccccc34)cc2C1=O`, the cytotoxicity call was “active”.
Turning to `COC1=C2C[C@H](C)C[C@H](OC)[C@@H](O)[C@H](C)/C=C(\C)[C@H](OC(N)=O)[C@H](OC)/C=C/C=C(\C)C(=O)NC(=CC1=O)C2=O`, the cytotoxicity call was “inactive”.
`CO[C@H]1O[C@@H](COC(C)=O)[C@@H](OC(C)=O)C(C#N)(C#N)[C@@H]1OC(C)=O`: the cytotoxicity call is “inactive”.
On to `O=C(CN1CCOCC1)N[C@H]1CC[C@H](CCNC(=O)C2CCCCC2)O[C@H]1CO`, for which the cytotoxicity call is “inactive”.
With `C[C@H]1CN([C@@H](C)CO)C(=O)Cc2cc(NC(=O)Nc3ccc(F)cc3)ccc2O[C@H]1CN(C)Cc1ccc(Oc2ccccc2)cc1`, the cytotoxicity call is “active”.
In the case of `O=C1[C@@H]2[C@@H](C(=O)N1CCO)[C@@H]1C=C[C@@H]2C1`, the cytotoxicity call was “inactive”.
For the molecule `CC1(C)CC[C@]2(C(=O)O[C@@H]3O[C@H](CO[C@@H]4O[C@H](CO)[C@@H](O)[C@H](O)[C@H]4O)[C@@H](O)[C@H](O)[C@H]3O)CC[C@]3(C)C(=CC[C@H]4[C@@]5(C)CC[C@H](O[C@@H]6OC[C@H](O)[C@H](O)[C@H]6O)C(C)(C)[C@@H]5CC[C@]43C)[C@@H]2C1`, the cytotoxicity call was “inactive”.
Take `COC(=O)c1ccc(O)cc1`: the cytotoxicity call is “inactive”.
`C[C@@H]1CN([C@@H](C)CO)C(=O)Cc2cc(NC(=O)Nc3ccc(C(F)(F)F)cc3)ccc2O[C@@H]1CN(C)Cc1ccc(C(=O)O)cc1`: the cytotoxicity call is “inactive”.
Consider `C[C@H]1CN([C@@H](C)CO)C(=O)Cc2cc(NC(=O)Nc3ccc(C(F)(F)F)cc3)ccc2O[C@H]1CN(C)S(C)(=O)=O`, for which the cytotoxicity call is “inactive”.
In the case of `COc1ccccc1CN(C)C[C@H]1OCc2ccccc2-c2c(n(C)c3ccccc23)C(=O)N([C@@H](C)CO)C[C@@H]1C` it was “inactive”.
With `CC(C)NC(=O)N1Cc2cc(C(=O)NC3Cc4ccccc4C3)nc(-c3cccc(-c4cccnc4)c3)c2[C@H]1CCO`, the cytotoxicity call is “active”.
Turning to `COc1oc(C(=O)NC2CCCCC2)c(-c2ccc(Cl)cc2)c1S(=O)(=O)c1ccc2c(c1)OCCO2`, the cytotoxicity call was “inactive”.
For the molecule `CCC(=C/[C@H](C)C/C=C/C(C)=C/[C@@H](C)C(=O)[C@@H](C)[C@H](O)[C@@H](C)C/C(C)=C/C(=O)O)/C=C/[C@@H]1OC(=O)C=C[C@@H]1C`, the cytotoxicity call was “active”.
For the molecule `CCc1cccc(NC(=O)O[C@H]2[C@H](OC(=O)Nc3ccccc3-c3ccccc3)[C@H](OC(=O)Nc3ccccc3-c3ccccc3)[C@@H](OC)O[C@@H]2CO)c1`, the cytotoxicity call was “inactive”.
In the case of `COc1ccc(CN(C)C[C@H]2OCCCC[C@H](C)Oc3ccc(NS(=O)(=O)c4ccc(OC)cc4)cc3C(=O)N([C@@H](C)CO)C[C@@H]2C)cc1` it was “inactive”.
Consider `Cc1ccc(S(=O)(=O)N(C)C[C@@H]2Oc3ccc(NS(=O)(=O)c4c(C)noc4C)cc3CC(=O)N([C@H](C)CO)C[C@H]2C)cc1`, for which the cytotoxicity call is “inactive”.
On to `O=C(CNc1ccc2c(c1)oc1ccccc12)c1ccc(F)cc1`, for which the cytotoxicity call was “inactive”.
As for `CCNC(=O)C[C@H]1C=C[C@@H](NC(=O)C2CC2)[C@H](CO)O1`, the cytotoxicity call is “inactive”.
As for `C[C@H](CO)N1C[C@H](C)[C@@H](CN(C)C(=O)c2ccc3c(c2)OCO3)Oc2ncc(C#CCN(C)C)cc2C1=O`, the cytotoxicity call was “inactive”.
To `COc1ccc(C[C@H](NC(=O)[C@H](C)NC(=O)CN2CCOCC2)C(=O)N[C@@H](Cc2ccccc2)C(=O)[C@@]2(C)CO2)cc1` belongs “active”.
With `COc1ccc2c3c([nH]c2c1)[C@H](CO)N(Cc1ccc(cc1)Cl)C[C@]13CCN(CCc2ccccc2)CC1`, the cytotoxicity call is “inactive”.
On to `CNC(=O)CN1C(=O)[C@@H]2[C@@H](C1=O)[C@@H]1C=C[C@@H]2C1`, for which the cytotoxicity call was “inactive”.
`CC(C)NC(=O)Nc1ccc2c(c1)CC(=O)N([C@H](C)CO)C[C@H](C)[C@@H](CN(C)S(=O)(=O)c1cccs1)O2`: the cytotoxicity call was “inactive”.
In the case of `COc1ccc(CN(C)C[C@@H]2Oc3c(NC(=O)c4cnccn4)cccc3C(=O)N([C@H](C)CO)C[C@H]2C)cc1`, the cytotoxicity call is “inactive”.
Consider `C[C@@H]1CN([C@@H](C)CO)C(=O)c2cccc(NC(=O)Nc3ccc4c(c3)OCO4)c2O[C@@H]1CN(C)Cc1ccc(-c2ccccc2)cc1`, for which the cytotoxicity call is “active”.
In the case of `C=CCOC(=O)[C@H]1[C@@H]2C(=O)O[C@@H](c3ccccc3)[C@@H](c3ccccc3)N2[C@@H](c2ccc(OCCOC(=O)[C@H]3C[C@H]4C(=O)N5CCC[C@H]5C(=O)N4[C@H]3c3cccc(OCCO)c3)cc2)[C@]12C(=O)Nc1ccccc12`, the cytotoxicity call was “inactive”.
As to `Cc1noc(C)c1S(=O)(=O)N(C)C[C@H]1Oc2ccc(NC(=O)C3CC3)cc2CC(=O)N([C@H](C)CO)C[C@H]1C`, the cytotoxicity call is “inactive”.
On to `C[C@@H]1CN([C@@H](C)CO)S(=O)(=O)c2ccc(Br)cc2O[C@H]1CN(C)S(=O)(=O)c1ccccc1`, for which the cytotoxicity call was “inactive”.
In the case of `C[C@H]1CN([C@@H](C)CO)C(=O)Cc2cc(NC(=O)c3ccncc3)ccc2O[C@@H]1CN(C)S(=O)(=O)c1ccc(Cl)cc1` it was “inactive”; in that of `CNC[C@H]1Oc2c(NS(=O)(=O)c3cn(C)cn3)cccc2C(=O)N([C@H](C)CO)C[C@@H]1C`, “inactive”; in that of `C[C@H](CO)N1C[C@H](C)[C@H](CN(C)S(=O)(=O)c2ccccc2)OCCCC[C@H](C)Oc2ccc(NC(=O)NC3CCCCC3)cc2C1=O`, “inactive”.
With `CO[C@@H]1[C@@H](O[C@@H]2O[C@H](C)[C@@H](O[C@H]3C[C@@](C)(O)[C@@H](OC(=O)CC(C)C)[C@H](C)O3)[C@H](N(C)C)[C@H]2O)[C@@H](CC=O)C[C@@H](C)[C@@H](O)/C=C/C=C/CC(C)OC(=O)C[C@H]1OC(C)=O` (stereo partly drawn), the cytotoxicity call was “active”.
As for `C[C@H]1[C@H](C)CC[C@]2(C(=O)O[C@@H]3O[C@H](CO[C@@H]4O[C@H](CO)[C@@H](O[C@@H]5O[C@@H](C)[C@H](O)[C@@H](O)[C@H]5O)[C@H](O)[C@H]4O)[C@@H](O)[C@H](O)[C@H]3O)CC[C@]3(C)C(=CC[C@@H]4[C@@]5(C)C[C@@H](O)[C@H](O)[C@@](C)(CO)[C@@H]5[C@H](O)C[C@]43C)[C@H]12`, the cytotoxicity call was “inactive”.
In the case of `Cc1ccc(S(=O)(=O)Nc2ccc3c(c2)C(=O)N([C@H](C)CO)C[C@@H](C)[C@H](CN(C)Cc2ccc(Cl)c(Cl)c2)OCCCC[C@@H](C)O3)cc1` it was “inactive”.
Regarding `CO/N=C1\C[C@]2(C[C@@H]3C[C@@H](C/C=C(\C)C[C@@H](C)/C=C/C=C4\CO[C@@H]5[C@H](O)C(C)=C[C@@H](C(=O)O3)[C@]45O)O2)O[C@H](/C(C)=C/C(C)C)[C@H]1C`, the cytotoxicity call was “active”.
